According to the supplement of paper PMC12067093, “Discovery and optimisation of a covalent ligand for TRIM25 and its application to targeted protein ubiquitination” (Chemical Science, 2025):
Of roughly 21,000 targets only a part is listed; those with the largest changes were picked by preference.

Compound: Cc1cc(ccc1-c1ccccc1)C(=O)N1CCCN(CC1)C(=O)CCl [compound 10]
Experiment: probe-labelled cysteine peptide fold change vs DMSO (competition) (log2 fold change); higher = less target engagement (more negative = stronger competition)
Conditions: THP-1, incubation time: 4 h
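Note: competitive profiling in live THP-1 cells: cysteine peptides tagged with an iodoacetamide desthiobiotin (IA-DTB) probe, intensity after compound treatment relative to DMSO-treated cells.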

UniProt O00391, sequence (O00391 whole entry, looked up): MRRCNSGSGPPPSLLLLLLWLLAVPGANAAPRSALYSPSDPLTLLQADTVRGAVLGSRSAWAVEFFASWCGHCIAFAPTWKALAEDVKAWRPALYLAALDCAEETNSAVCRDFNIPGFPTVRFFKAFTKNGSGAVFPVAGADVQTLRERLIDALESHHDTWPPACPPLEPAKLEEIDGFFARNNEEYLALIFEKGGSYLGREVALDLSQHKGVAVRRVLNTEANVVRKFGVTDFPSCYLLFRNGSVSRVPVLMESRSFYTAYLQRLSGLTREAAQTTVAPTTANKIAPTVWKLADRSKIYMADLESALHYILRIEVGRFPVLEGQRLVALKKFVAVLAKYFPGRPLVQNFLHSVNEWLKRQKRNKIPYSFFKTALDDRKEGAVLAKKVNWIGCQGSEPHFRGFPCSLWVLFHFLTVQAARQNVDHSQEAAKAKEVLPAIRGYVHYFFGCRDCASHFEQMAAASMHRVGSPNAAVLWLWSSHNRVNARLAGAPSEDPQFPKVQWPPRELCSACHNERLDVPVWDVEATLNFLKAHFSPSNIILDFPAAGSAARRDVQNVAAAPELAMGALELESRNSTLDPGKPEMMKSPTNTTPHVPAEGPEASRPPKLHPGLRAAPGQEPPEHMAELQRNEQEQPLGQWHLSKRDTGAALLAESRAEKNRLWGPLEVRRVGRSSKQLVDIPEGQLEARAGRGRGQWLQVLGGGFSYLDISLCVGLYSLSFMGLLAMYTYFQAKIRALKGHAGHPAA
UniProt P28062, sequence (P28062 whole entry, looked up): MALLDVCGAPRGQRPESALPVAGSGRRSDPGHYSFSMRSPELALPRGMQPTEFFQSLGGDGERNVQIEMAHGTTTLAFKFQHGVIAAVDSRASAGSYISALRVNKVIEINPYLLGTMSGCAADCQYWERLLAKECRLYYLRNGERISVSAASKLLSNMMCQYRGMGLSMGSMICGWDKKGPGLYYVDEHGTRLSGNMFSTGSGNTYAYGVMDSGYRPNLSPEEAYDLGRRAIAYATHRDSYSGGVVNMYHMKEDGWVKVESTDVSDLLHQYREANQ
UniProt O14818, sequence (O14818 whole entry, looked up): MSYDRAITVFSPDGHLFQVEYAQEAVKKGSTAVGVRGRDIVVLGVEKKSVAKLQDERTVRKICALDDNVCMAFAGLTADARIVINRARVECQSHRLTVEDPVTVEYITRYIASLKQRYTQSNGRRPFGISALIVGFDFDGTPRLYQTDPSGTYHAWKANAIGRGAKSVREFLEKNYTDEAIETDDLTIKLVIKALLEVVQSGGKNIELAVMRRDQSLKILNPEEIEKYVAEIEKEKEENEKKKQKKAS
UniProt P42696, sequence (P42696 whole entry, looked up): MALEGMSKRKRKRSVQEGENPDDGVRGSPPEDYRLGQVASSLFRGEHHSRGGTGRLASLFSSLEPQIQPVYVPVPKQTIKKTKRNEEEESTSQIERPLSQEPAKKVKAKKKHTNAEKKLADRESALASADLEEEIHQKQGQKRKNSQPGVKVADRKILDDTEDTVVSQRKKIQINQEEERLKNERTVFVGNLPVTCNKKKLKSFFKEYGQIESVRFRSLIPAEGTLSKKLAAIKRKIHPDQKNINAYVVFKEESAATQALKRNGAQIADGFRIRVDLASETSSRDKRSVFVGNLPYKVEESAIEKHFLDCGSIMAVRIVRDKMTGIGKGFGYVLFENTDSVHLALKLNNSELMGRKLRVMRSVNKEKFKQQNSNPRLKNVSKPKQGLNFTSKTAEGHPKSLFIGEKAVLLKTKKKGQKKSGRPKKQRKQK
UniProt P18031, sequence (P18031 whole entry, looked up): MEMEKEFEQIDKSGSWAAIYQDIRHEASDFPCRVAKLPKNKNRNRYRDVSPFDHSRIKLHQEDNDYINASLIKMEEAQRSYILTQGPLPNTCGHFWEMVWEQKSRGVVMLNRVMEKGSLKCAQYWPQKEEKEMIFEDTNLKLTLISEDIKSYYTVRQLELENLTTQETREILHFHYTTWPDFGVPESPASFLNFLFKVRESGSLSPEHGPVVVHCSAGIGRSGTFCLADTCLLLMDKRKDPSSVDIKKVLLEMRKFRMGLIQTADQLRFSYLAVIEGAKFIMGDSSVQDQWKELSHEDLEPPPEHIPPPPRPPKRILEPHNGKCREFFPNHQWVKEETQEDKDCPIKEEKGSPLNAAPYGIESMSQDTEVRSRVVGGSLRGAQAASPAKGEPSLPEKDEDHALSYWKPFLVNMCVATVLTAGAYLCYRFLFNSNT
UniProt Q96S59, sequence (Q96S59 whole entry, looked up): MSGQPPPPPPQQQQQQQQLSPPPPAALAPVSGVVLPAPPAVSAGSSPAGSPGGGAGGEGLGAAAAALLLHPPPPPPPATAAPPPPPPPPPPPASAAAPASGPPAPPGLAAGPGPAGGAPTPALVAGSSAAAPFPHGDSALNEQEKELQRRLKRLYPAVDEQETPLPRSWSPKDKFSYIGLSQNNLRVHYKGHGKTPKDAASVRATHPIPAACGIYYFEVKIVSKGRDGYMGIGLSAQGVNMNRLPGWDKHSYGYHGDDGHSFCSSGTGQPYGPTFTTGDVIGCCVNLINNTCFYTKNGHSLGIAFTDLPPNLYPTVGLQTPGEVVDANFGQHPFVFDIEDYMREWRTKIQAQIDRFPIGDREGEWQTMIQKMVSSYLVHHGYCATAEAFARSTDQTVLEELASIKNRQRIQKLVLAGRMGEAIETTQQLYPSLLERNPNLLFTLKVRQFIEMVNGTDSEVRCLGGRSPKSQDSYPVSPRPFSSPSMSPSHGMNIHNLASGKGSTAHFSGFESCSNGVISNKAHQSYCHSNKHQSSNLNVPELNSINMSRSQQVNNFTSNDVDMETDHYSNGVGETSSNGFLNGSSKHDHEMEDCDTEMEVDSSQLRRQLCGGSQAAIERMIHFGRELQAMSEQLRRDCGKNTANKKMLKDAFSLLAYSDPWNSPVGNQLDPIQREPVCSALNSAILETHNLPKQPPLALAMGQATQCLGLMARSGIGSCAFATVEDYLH
UniProt O94761, sequence (O94761 whole entry, looked up): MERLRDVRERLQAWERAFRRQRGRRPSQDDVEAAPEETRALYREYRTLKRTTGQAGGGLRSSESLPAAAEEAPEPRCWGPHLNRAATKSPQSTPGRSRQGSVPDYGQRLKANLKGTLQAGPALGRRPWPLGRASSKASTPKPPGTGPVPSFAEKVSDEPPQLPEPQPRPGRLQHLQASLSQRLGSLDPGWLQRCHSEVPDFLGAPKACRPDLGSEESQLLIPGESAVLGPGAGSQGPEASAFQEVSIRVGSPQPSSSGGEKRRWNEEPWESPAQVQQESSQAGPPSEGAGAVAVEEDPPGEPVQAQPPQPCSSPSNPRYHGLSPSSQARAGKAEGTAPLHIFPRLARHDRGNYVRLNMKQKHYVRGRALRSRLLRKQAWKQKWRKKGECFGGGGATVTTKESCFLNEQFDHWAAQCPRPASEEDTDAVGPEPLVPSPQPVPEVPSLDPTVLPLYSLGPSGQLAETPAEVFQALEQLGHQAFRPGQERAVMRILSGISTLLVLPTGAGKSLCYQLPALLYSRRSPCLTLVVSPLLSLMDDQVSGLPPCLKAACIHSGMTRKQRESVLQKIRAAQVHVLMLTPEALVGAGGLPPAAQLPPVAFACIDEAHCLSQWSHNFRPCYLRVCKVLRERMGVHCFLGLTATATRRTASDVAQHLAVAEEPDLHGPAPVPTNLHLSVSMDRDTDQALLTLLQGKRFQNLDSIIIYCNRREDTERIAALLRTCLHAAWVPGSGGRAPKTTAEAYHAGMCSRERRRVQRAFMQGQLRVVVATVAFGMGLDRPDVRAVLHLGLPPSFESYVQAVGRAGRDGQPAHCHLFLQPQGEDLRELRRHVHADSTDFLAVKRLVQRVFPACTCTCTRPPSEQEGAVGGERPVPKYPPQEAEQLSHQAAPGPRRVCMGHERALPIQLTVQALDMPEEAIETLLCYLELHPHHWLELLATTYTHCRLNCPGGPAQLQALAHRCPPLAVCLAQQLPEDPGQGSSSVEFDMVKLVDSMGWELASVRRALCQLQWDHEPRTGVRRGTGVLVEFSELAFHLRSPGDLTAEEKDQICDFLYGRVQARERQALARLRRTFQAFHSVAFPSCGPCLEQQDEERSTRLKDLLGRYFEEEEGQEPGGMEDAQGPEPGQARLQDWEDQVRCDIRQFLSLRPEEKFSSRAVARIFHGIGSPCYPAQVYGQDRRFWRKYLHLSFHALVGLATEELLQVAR

Target	probe-labelled cysteine peptide fold change (10 µM)	probe-labelled cysteine peptide fold change (50 µM)
PTPN1_P18031_344_EETQEDKDCPIKEEK (UniProt P18031)	-0.593	-1.57
PRMT1_Q99873_103_DKVVLDVGSGTGILCMFAAK (UniProt Q99873)	-0.168	-0.709
RAD54L2_Q9Y4B4_618_AFCVCCK (UniProt Q9Y4B4)	-0.173	-0.639
RLF_Q13129_400_TIACLLPEDLEVRR (UniProt Q13129)	-0.0742	-0.58
RGPD3_A6NKT7_537_SWWDAVCTLIHR<|>RGPD8_O14715_537_SWWDAVCTLIHR<|>RGPD1_P0DJD0_528_SWWDAVCTLIHR<|>RGPD2_P0DJD1_536_SWWDAVCTLIHR<|>RANBP2_P49792_536_SWWDAVCTLIHR<|>RGPD4_Q7Z3J3_537_SWWDAVCTLIHR<|>RGPD6_Q99666_537_SWWDAVCTLIHR (UniProt Q7Z3J3+P49792+P0DJD1+Q99666+P0DJD0+O14715+A6NKT7)	-0.451	-0.14
PSMB3_P49720_19_NCVAIAADRR (UniProt P49720)	0.0313	0.234
PSMB8_P28062_7_ALLDVCGAPR (UniProt P28062)	-0.068	-0.273
PRPF4_O43172_441_RCVYTIPAHQNLVTGVK (UniProt O43172)	-0.0522	-0.2
RABGAP1L_Q5R372_665_NNFEDLHCK (UniProt Q5R372)	0.206	0.197
PSMD11_O00231_202_TTANAIYCPPK (UniProt O00231)	0.077	0.248
RMND5A_Q9H871_328+336_CWYHSIFACPILR (UniProt Q9H871)	-0.0698	-0.177
PSMA7_O14818_91_ARVECQSHR (UniProt O14818)	-0.0556	0.107
RHOC_P08134_16_KLVIVGDGACGK<|>RHOA_P61586_16_KLVIVGDGACGK (UniProt P61586+P08134)	-0.0365	-0.193
RASSF5_Q8WWW0_225_NCLGMK (UniProt Q8WWW0)	-0.275	-0.844
RBM34_P42696_196_TVFVGNLPVTCNK (UniProt P42696)	0.0157	-0.186
RECQL4_O94761_814_DGQPAHCHLFLQPQGEDLR (UniProt O94761)	-0.0251	-0.0847
RAB33A_Q14088_135_MWIQECNGHAVPPLVPK (UniProt Q14088)	0.0206	0.0086

Target	probe-labelled cysteine peptide fold change (10 µM)	probe-labelled cysteine peptide fold change (50 µM)
PRKDC_P78527_2342_KNILEESLCELVAK (UniProt P78527)	-0.182	-0.0562
PUM1_Q14671_980_CIECVQPQSLQFIIDAFK (UniProt Q14671)	0.213	-0.0133
RBM25_P49756_132_LQAFGFCEYKEPESTLR (UniProt P49756)	-0.148	-0.0661
PTER_Q96BW5_196_VLQATAHAQAQLGCPVIIHPGR (UniProt Q96BW5)	0.2	0.329
PRKCD_Q05655_261+264_CEDCGMNVHHK (UniProt Q05655)	-0.702	-1.69
RGMB_Q6NW40_226_ITIIFKAHHECTDQK (UniProt Q6NW40)	-0.0752	-1.11
RBM4B_Q9BQ04_107_FEEYGPVIECDIVK<|>RBM4_Q9BWF3_107_FEEYGPVIECDIVK (UniProt Q9BWF3+Q9BQ04)	0.566	0.744
PRPF6_O94906_837_KCEHDPHVLLAVAK (UniProt O94906)	-0.315	0.18
PRKDC_P78527_373_GYGLFAGPCK (UniProt P78527)	-0.037	0.131
RBBP5_Q15291_100_LVSASTDNIVSQWDVLSGDCDQR (UniProt Q15291)	0.121	0.0651
PSME4_Q14997_718_QGYTLSCNLLHHLLR (UniProt Q14997)	0.366	0.173
RANBP9_Q96S59_707_QPPLALAMGQATQCLGLMAR (UniProt Q96S59)	0.193	0.216
RAD54L2_Q9Y4B4_1143_MAASGSQGPSCESTSNGR (UniProt Q9Y4B4)	-0.204	-0.485
PRKCD_Q05655_127_VLMSVQYFLEDVDCK (UniProt Q05655)	-0.226	-0.31
PTPRC_P08575_610_SCNLDEQQELVERDDEK (UniProt P08575)	-0.427	-1.12
QSOX1_O00391_110_AWRPALYLAALDCAEETNSAVCR (UniProt O00391)	-0.147	-0.174
PRKD2_Q9BZL6_169_CDGCGLNYHK (UniProt Q9BZL6)	-0.0725	0.00149
